Test results: PubChem BioAssay AID624330 (Southern Research Specialized Biocontainment Screening …, 2012)
Screen size: about 340,000 compounds; about 2,100 (0.62%) were called active.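 How the source made its calls: active means first-screen hits whose inhibition reached a set limit at any dose in the follow-up dose series; inconclusive means inhibition above the set first-screen limit but never retested; inactive means the rest.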 Only a sample is shown. Entries with a potency or affinity are not part of this list.

target: Rac GTPase-activating protein 1 (Homo sapiens) (UniProt Q9H0H5); assay: MgcRacGAP GTPase-activating activity inhibitors, confirmation, biochemical, ADP Hunter fluorescence, primary and confirmatory (AID 624330); conditions: MgcRacGAP-stimulated Rac1 GTP hydrolysis, at 30 µM, stronger effect = higher value, GST-tagged Rac1 F28L mutant substrate;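 further: fluorescence reports GDP produced by GAP-driven GTP hydrolysis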
Sequence (Q9H0H5 whole entry, looked up): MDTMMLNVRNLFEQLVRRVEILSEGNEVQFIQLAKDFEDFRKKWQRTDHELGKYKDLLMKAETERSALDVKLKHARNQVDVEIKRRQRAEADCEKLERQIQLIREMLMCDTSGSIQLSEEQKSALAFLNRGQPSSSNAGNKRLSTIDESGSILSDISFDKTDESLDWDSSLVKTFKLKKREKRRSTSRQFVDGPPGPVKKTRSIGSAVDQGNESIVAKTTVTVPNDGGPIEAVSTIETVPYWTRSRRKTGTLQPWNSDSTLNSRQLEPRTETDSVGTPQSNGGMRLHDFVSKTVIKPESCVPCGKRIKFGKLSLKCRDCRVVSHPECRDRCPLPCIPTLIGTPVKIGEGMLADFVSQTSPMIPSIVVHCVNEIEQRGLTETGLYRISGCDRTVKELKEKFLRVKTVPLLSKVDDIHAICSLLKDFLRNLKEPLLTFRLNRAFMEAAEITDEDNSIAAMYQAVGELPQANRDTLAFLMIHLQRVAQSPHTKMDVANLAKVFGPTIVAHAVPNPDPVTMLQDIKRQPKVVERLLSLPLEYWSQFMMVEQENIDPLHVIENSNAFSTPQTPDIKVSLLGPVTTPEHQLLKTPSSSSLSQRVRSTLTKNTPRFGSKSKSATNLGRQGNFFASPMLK

inhibition, inactive:
CC1(C)CC(=O)N(Cc2ccccc2)C(=O)C1 2.51%
O=C(NCCc1ccc(F)cc1)C(=O)NCC1CCCN1S(=O)(=O)c1cccs1 (stereo not given) -7.17%
COc1ccc(/C=N/NC(=O)CC(=O)NCCc2ccccc2)cc1OC 1.81%
COC(=O)c1ccc(/C=N\NC(=O)CC(=O)NCCc2ccccc2)cc1 0.63%
COc1cc(/C=N/NC(=O)C(=O)NCc2ccco2)ccc1O 17.7%
COc1ccc(/C=N/NC(=O)/C(=C/c2ccccc2)CCO)cc1 8.48%
CC(C(=O)Nc1ccc(S(=O)(=O)N2CCOCC2)cc1)N1CCN(c2ccccn2)CC1 (stereo not given) -2.88%
CCc1cc(C(=O)OC)c(NC(=O)CC2NCCNC2=O)s1 (stereo not given) 0.55%
CC(C)OCC(O)CN1CCNCC1 (stereo not given) 5.48%
OC(COc1ccccc1Br)CN1CCNCC1 (stereo not given) 1.5%
CC(C)CN(CC(C)C)C(=O)C12CCC(C)(C(=O)C1)C2(C)C (stereo not given) -15.8%
Cc1ccc(NC2CCCN(C(=O)c3cccs3)C2)cc1C (stereo not given) 22.5%
CCOc1ccc(OCc2ccc(C(=O)N3CCCC(C)C3)cc2)cc1 (stereo not given) 0.96%
Cc1ccc(NC(=O)CN2CCCC2)cc1Br 30.6%
Cc1ccc(NC(=O)CN2CCCCCC2)cc1Br 24.2%
Cc1nccn1CC(=O)N/N=C/c1cc(Br)cs1 3.63%
CCCCCNCC(=O)Nc1cc(C(F)(F)F)ccc1OCCOC 29.2%
COc1ccccc1NC(=O)CN1CCN(c2ccccc2)CC1 3.59%
O=C(Cc1ccccc1)N/N=C/c1cc(Br)cs1 10.7%
CN1CCN(CC(=O)Nc2ccccc2Oc2ccccc2)CC1 4.33%
COCCOc1ccc(C(F)(F)F)cc1NC(=O)c1ccc(C(F)(F)F)cc1 -6.51%
O=C(CNC(=O)c1ccccc1)NCC(O)c1ccc([N+](=O)[O-])cc1 (stereo not given) -4.75%
CCOCCCNC(=O)Cn1cnc2sc(C)c(S(=O)(=O)N3CCN(c4ncccn4)CC3)c2c1=O 2.97%
CC(C)C[C@H]1CN([C@@H](Cc2ccc(O)cc2)CN2CCC[C@@H]2CN2C(=O)C(=O)NC[C@@H]2Cc2ccccc2)C(=O)C(=O)N1CC1CCCCCC1 10.4%
O=C(CNC(=O)c1ccco1)NCc1ccc2c(c1)OCO2 3.26%
C=CCn1c(-c2ccc(Cl)cc2)cnc1SC(C)C(N)=O (stereo not given) 13.8%
CCOc1cc(N2CCOCC2)c(OCC)cc1NC(=O)c1ccc2ncsc2c1 9.53%
Cn1c(=O)c2[nH]c(Cc3cccc(O)c3)nc2n(C)c1=O -6.27%
O=C(Nc1ccc2c(c1)OCO2)O[C@@H]1C[C@H]2CCC(=O)N3CC[C@@H](C1)[C@@H]23 5.22%
COc1ccc(CN2CCNC(=O)C2CC(=O)NCCc2nc(C)c3c(n2)CCC3)cc1C (stereo not given) 3.36%
Cc1ccc(NC(=O)CCN2CCN(CCO)CC2)cc1Br 7.64%
COc1ccc(N)cc1NC(=O)CN1CCCC1 30%
CCOC(=O)N1CCN(CC(=O)Nc2ccc(C)c(Br)c2)CC1 19.6%
CCCCOc1ccc(NC(=O)CN2CCN(C(=O)OCC)CC2)cc1 23.5%
Cc1ccc(N)cc1NC(=O)CN1CCOCC1 9.26%
CCCCOc1ccc(NC(=O)CN2CCN(Cc3ccccc3)CC2)cc1 2.92%
CCOc1ccccc1NC(=O)CSC1=NN2CCCC(=O)N=C2S1 4.37%
O=C(Cc1nnc(NC(=O)Nc2ccccc2)s1)NCc1ccccc1 11.4%
O=C(Cc1ccccc1)NCCSCc1ccccc1 10.9%
CC(=O)NS(=O)(=O)c1ccc(NC(=O)c2cccc3ccccc23)cc1 5.73%
COC(=O)c1ccccc1NC(=O)c1cc(-c2ccc(C)cc2)on1 -6.22%
N#CCCN1CCN(C(=S)c2ccc(-c3cccc(Cl)c3)o2)CC1 6.88%
Cc1ccc(N=c2ssnc2Cl)cc1 9.47%
Clc1nssc1=Nc1nncs1 20.4%
CCCCCCCNC(=O)C1(CC2CC(c3ccccc3)=NO2)CCN(C(=O)c2ccccc2)CC1 (stereo not given) 7.41%
O=C(Cc1cccc(C(F)(F)F)c1)N1CCCC1 1.4%
COc1ccc(Br)cc1/C=N/NC(=O)CN1CCN(Cc2ccccc2)CC1 2.09%
COc1ccc(C(=O)N/C(=C\c2cn(S(=O)(=O)N(C)C)c3ccccc23)C(=O)N2CCCC2)cc1 12%
CCOc1cc(/C=N/n2nnnc2N)ccc1OCc1c(C)no[n+]1[O-] 7.97%
O=C(/C=C/c1ccc(Br)cc1)NC(=O)c1ccccc1O 0.42%
O=C(/C=C/c1ccccc1)NC(=O)c1ccccc1O 11.1%
CCN(CC)C(=O)c1[nH]cnc1C(=O)N[C@@H](CC(C)C)C(=O)OC(C)(C)C 8.38%
COc1ccc2c(c1OC)C(=O)OC2CC(=O)c1ccc(O)cc1 (stereo not given) 12.6%
COc1ccc(C(=O)CC2OC(=O)c3c2ccc(OC)c3OC)cc1 (stereo not given) -2.86%
COc1cc(S(=O)(=O)N2CCCCC2)ccc1NC(=O)c1ccncc1 4.39%
O=C(NCc1ccccc1)c1n[nH]nc1-c1ccccc1O -8.5%
Nc1nc(N)c(N=Nc2ccccc2)c(=O)[nH]1 2.34%
Nc1nc(N)c(N=Nc2ccc(C(=O)O)cc2)c(N)n1 -11.2%
C[C@H](CO)N1C[C@H](C)[C@@H](CN(C)S(C)(=O)=O)Oc2ccc(NC(=O)CCN3CCOCC3)cc2C1=O 3.2%
O=[N+]([O-])c1cc(/C=N/Nc2nc(N3CCCCC3)nc(N3CCCCC3)n2)ccc1O 9.9%
CCOc1ccc(/C=N/Nc2nc(N3CCCC3)nc(N3CCCC3)n2)cc1OC 3.96%
C(=N\Nc1nc(N2CCCC2)nc(N2CCCC2)n1)/c1ccncc1 -2.52%
COc1ccc(/C=N/Nc2nc(N3CCCC3)nc(N3CCCC3)n2)cc1 3.1%
COc1ccc(/C=N/Nc2nc(N3CCCCC3)nc(N3CCCCC3)n2)cc1[N+](=O)[O-] -0.88%
CCOc1cc(/C=N/Nc2nc(N3CCCC3)nc(N3CCCC3)n2)ccc1O 26.7%
